Screening data as filed in PubChem.
RE007 growth inh: qHTS Assay for Inhibitors of the HIV-1 protein Vpr; S. pombe RE007 Vpr strain, BacTiter-Glo ATP luminescence, 24 h; Potency, µM (titrated, usually from 92.2 µM), without a hit: at the top dose activity change, negative = less growth, actives largely listed as inhibitors; actives 0.21% (n = 360,000); AID 651644, 2012; active = well fitted falling curve with a large enough effect; inconclusive = small, poorly fitted or top-dose-only effect; inactive = no such curve, though single readings can be large or run the other way; note: nearly all actives have a fitted effect of over 50% in size
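Fission yeast RE007 carrying one integrated HIV-1 vpr copy, seeded at OD 0.01 in PMG+AL medium with 23 nL pinned compound. Grown 24 h at 30 degrees; viability read by BacTiter-Glo luminescence after 5 min.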
TbPYK inhibitor: qHTS of Trypanosoma Brucei Inhibitors. actives 0.12% (n = 410,000). TbPYK enzyme, Kinase-Glo Plus ATP luminescence, 45 min. pyruvate kinase (Trypanosoma brucei), Q57TT1. Potency, µM (top dose mostly 76.8 µM), inactives show at the highest dose activity, negative = inhibition, usual class: inhibitors. AID 624173, 2012; note: nearly all actives have a fitted effect of over 50% in size
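Luminescent Kinase-Glo Plus end-point after 45 min room-temperature reaction of T. brucei pyruvate kinase started with 130 uM ADP (final). Buffer TEA 50 mM pH 7.2 with KCl, MgCl2, BSA, Tween-20; titration-based qHTS with fitted concentration-effect curves.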
Sm TGR block: qHTS Assay for the Inhibitors of Schistosoma Mansoni Peroxiredoxins. purified TGR, DTNB reduction, TNB absorbance 405 nm. Potency, µM (highest dose often 114 µM), without a hit: at the highest dose activity change, negative = inhibition, usual class: inhibitors. actives 3% (n = 360,000). AID 485364, 2010; note: nearly all actives have a fitted effect of over 60% in size
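Kinetic colorimetric format: TGR-catalysed, NADPH-driven DTNB reduction monitored via TNB absorbance. Enzyme dispensed at 20 nM; compound exposure 15 min at room temperature before reaction start.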
LmPK inhibitor: qHTS Assay for Inhibitors of Leishmania Mexicana Pyruvate Kinase (LmPK). Potency, µM (series often up to 57.5 µM), inactives show at the top dose activity change, negative = inhibition, hits mostly inhibitors. Q27686. purified LmPK, Kinase-Glo ATP luminescence, 1 h. actives 0.37% (n = 290,000)
Target sequence (Q27686 whole entry, looked up): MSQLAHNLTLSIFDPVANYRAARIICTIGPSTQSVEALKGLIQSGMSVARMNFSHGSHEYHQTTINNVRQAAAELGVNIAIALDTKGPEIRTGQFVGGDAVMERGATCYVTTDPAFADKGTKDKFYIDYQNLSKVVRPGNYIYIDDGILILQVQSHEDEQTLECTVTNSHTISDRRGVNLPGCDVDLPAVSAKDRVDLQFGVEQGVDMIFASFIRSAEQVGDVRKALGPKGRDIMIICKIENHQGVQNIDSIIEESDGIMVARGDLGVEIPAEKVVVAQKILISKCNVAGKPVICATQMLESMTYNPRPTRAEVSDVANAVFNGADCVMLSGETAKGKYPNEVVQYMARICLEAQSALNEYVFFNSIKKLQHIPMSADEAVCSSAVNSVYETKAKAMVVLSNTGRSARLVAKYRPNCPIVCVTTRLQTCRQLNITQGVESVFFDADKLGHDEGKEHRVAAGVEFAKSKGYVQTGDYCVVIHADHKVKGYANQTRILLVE
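In 50 mM imidazole pH 7.2 with 7 mM MgCl2, LmPK (0.1 nM) turned over PEP (0.5 mM) and ADP (0.1 mM) for 1 h at room temperature. Luciferase read-out of ATP.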
Starred values were filed as active, the others as inactive; ? = inconclusive; . = no result shown; ! = not confirmed by another sample. The list is not random: actives were taken first. Their share in the collection is about 3%. Unless noted, calls come from the whole dose curve; as a rule, active = well fitted curve in the direction sought with a large enough effect; inconclusive = small, poorly fitted or top-dose-only effect, or another doubt; inactive = no such curve, though single readings can be large; an effect the other way counts as inactive or inconclusive. % is set by controls: 0 for no effect and ±100 for the full control effect; potency is the fitted concentration of half-maximal effect.

SMILES	RE007 growth inh	TbPYK inhibitor	Sm TGR block	LmPK inhibitor
O=C(c1csnn1)N1CCC2(CCCN(c3ccccn3)C2)CC1	.	-11%	.	.
Cc1ccccc1/C=N/Nc1ccc(Cl)nn1	8%	1%	40µM*	-4%
CC(=O)N1CCc2cc(Br)cc(S(=O)(=O)CCC(=O)N3CCN(c4ccc(F)cc4)CC3)c21	.	2%	?	.
CC(C)Sc1nnc(-c2ccc(S(=O)(=O)N3CCOCC3)cc2)n1C	3%	2%	50µM*	-8%
O=C(CCNc1ccc(F)cc1)c1cccc([N+](=O)[O-])c1	18µM*	-6%	0.5µM*	6%
NC(=O)C1CC2(NC(=O)NC2=O)c2cc(F)ccc2O1 (stereo not given)	.	1%	.	.
CC(=O)Nc1ccc(-c2cc(N)n(-c3ccccc3)n2)cc1	4%	-27%	-4%	16µM*
CC1CC2C3CCC4=CC(=O)C=CC4(C)[C@@]3(F)C(O)CC2(C)[C@@]1(O)C(=O)CCl (stereo not given in full)	.	-20%	.	.
Cc1ccc(CCNC(=O)Cn2cccc2)cc1	5%	1%	50µM*	-3%
CCOC(=O)c1ccc(NC(=S)NCc2ccco2)cc1	0%	4%	11µM*	5%
Cc1cc(OCC(=O)NCC2CCC(C(=O)O)CC2)c2c(C)c(Cc3ccccc3)c(=O)oc2c1 (stereo not given)	-4%	-9%	32µM*	-11%
Cc1ccccc1C(=O)OCc1cc(=O)n2nc(C(C)C)sc2n1	.	-1%	5%	.
Cc1ccc(-n2c(-c3ccncc3)n[nH]c2=S)cc1	29%	?	14%	16µM*
COc1cc(OC)cc(C(=O)OCC(=O)NCc2ccco2)c1	5%	-1%	?	.
Cc1ccc(-c2c(CN3CCN(c4cccc(C(F)(F)F)c4)CC3)csc2C)cc1	.	5%	6%	.
Cc1cc(C(=O)Nc2ccccc2)oc1C	-19%	-1%	0%	16µM*
CCCCN(CC)Cc1c(O)ccc2c(-c3ccccc3)cc(=O)oc12	-2%	7%	50µM*	8%
N#C/C(=C\c1cn(-c2ccccc2)nc1-c1cc2ccccc2o1)c1nc2ccccc2[nH]1	-20%	6%	3%	0%
O=S(=O)(CCc1ccncc1)Cc1ccc2c3c(cccc13)CC2	1%	-1%	40µM*	3%
Cc1ccc(NC(=O)c2oc3ccccc3c2NC(=O)C2CCCCC2)cc1	.	-2%	-1%	.
OC(COCc1cccs1)CN1CCCCCC1 (stereo not given)	-6%	-13%	-31%	11%
O=C(Nc1ccccc1N(C(=O)c1ccco1)S(=O)(=O)c1cccs1)c1ccco1	9%	2%	45µM*	5%
Cc1ccc(CNC(=O)c2ccc(CS(=O)(=O)Cc3ccc(C)cc3)o2)cc1	.	-4%	6%	.
O=C1c2cccc3c([N+](=O)[O-])ccc(c23)C(=O)N1c1ccc(Cl)cn1	?	-2%	14µM*	4%
COc1ccccc1CNC(=O)C1CCCC1	37%	0%	7%	-10%
SMILES	RE007 growth inh	TbPYK inhibitor	Sm TGR block	LmPK inhibitor
CC(=O)c1cccc(NC(=O)c2cc(-c3ccco3)nc3ccccc23)c1	-17%	7%	25µM*	0%
Cc1ccc(/C=C/C(=O)Nc2cccc3ncccc23)o1	5%	?	8.9µM*	-15%
CCN1CCN(c2ncnc3c2sc2nc(N4CCOCC4)c4c(c23)CCC4)CC1	-5%	-5%	-5%	-1%
COc1cc(OC)cc(C(=O)Nc2cccc(-c3cn4ccsc4n3)c2)c1	.	4%	2%	.
CCc1ccc(-n2c(CCC(=O)O)ccc2-c2cccs2)cc1	.	-29%	3.5µM*	.
O=C(CC1C(=O)NCCN1Cc1cccc(C(F)(F)F)c1)NCCc1cnccn1 (stereo not given)	-21%	-18%	-8%	-8%
COc1ccc2c(c1)CC/C(=C\c1ccc(C)o1)C2=O	17%	-12%	22µM*	-6%
O=C(/C=C/c1ccco1)NCCCN1CCOCC1	7%	3%	11µM*	-10%
Oc1ccc(CN2CCCc3ccccc32)c2cccnc12	22%	5%	0.1µM*	20%
Cc1cccc(Nc2nc(N)nc(CCl)n2)c1C	-15%	4%	-5%	2%
Nc1c(C(=O)NC2CC2)sc2nc3c(c(-c4ccco4)c12)CC/C3=C/c1ccco1	-14%	-30%	5µM*	-1%
CCCS(=O)(=O)c1ncc(Cl)c(C(=O)Nc2c(C(=O)Nc3ccccc3)oc3ccccc23)n1	.	-8%	-5%	.
CCN(c1ccccc1C)S(=O)(=O)c1nnc(NC(=O)c2ccco2)s1	-9%	0%	20µM*!	-2%
Cc1cc(S(=O)(=O)N2CCCC(N(C)CCc3ccccn3)C2)c(C)cc1Cl (stereo not given)	-12%	-10%	45µM*	6%
CCOc1ccc(C(C)=O)cc1COC(=O)CCc1cc(OC)c(OC)c(OC)c1	-2%	1%	-25%	4%
COc1cc(CN2CCN(c3ccccc3F)CC2)cc(OC)c1O	-6%	-2%	14µM*	-7%
COCCn1c(C)c(C)c(S(=O)(=O)c2ccccc2)c1N	10%	-8%	1µM*	4%
Nc1c(C(=O)N2CCOCC2)sc2nc3c(cc12)CCCC3	24%	?	3%	?
Cc1cccc(-c2n[nH]c(=S)n2-c2ccccc2)c1[N+](=O)[O-]	-11%	7.1µM*	0%	?
Cc1ccc(/C=C/C(=O)O)cc1S(=O)(=O)N(C)CCO	-1%	39%	22µM*	2%
Cc1ccc(CS(=O)Cc2ccc(C(=O)NC3CCCC(C)C3C)o2)cc1 (stereo not given)	2%	5%	35µM*	-2%
COc1cccc(C=Nc2cc(C)on2)c1O	4%	-3%	-8%	16µM*
COc1cccc(N2CCN(C(=O)CCc3c(C)nc4c(c3C)c(=O)n(C)c(=O)n4C)CC2)c1	.	-6%	0%	.
O=C(/C=C/c1ccco1)Nc1nnc(-c2ccco2)s1	8%	2%	-22%	-1%
O=C(NCC1CCN(Cc2ccc(F)cc2)CC1)c1cc2ccc3cccnc3c2[nH]1	.	-2%	3%	.
COc1ccc(CCCc2nnc(SCC(=O)Nc3cccc(C)c3)o2)cc1C	.	1%	1%	.
COC(=O)c1cc2oc3ccccc3c2n1Cc1nc(-c2ccccc2Cl)oc1C	.	4%	-1%	.
COc1ccc(C(=O)CSc2ccc(-c3ccccc3)nn2)cc1	-15%	-3%	-7%	7%
